Source: PubChem BioAssay (National Center for Advancing Translational Sciences (NCATS))
Most compounds without a hit are left out; they make up all but 5.7% or so of the library.
L3MBTL1 inh – qHTS Assay for the Inhibitors of L3MBTL1. AlphaScreen L3MBTL1–H3K9me1 peptide binding. actives 0.66% (n = 230,000). AID 485360, 2010. Lethal(3)malignant brain tumor-like protein 1 (Homo sapiens), Q9Y468. Potency, µM (series often up to 57.1 µM), for the others: at the highest dose activity, negative = inhibition, usual class: inhibitors; also: potency is read from the fitted curve at half-maximal effect; % is scaled to controls: 0 for no effect and ±100 for the full control effect; nearly all actives have a fitted effect of over 60% in size
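Read-out is AlphaScreen signal from streptavidin donor and nickel chelate acceptor beads (10 ug/mL final each) bridging L3MBTL1 (50 nM) and biotinylated K9-monomethylated H3(1-15) peptide (75 nM), after 30 min compound exposure at room temperature.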
HP1b chromo inh – HTS for Inhibitors of HP1-beta Chromodomain Interactions with Methylated Histone Tails; Chromobox protein homolog 1 (Homo sapiens), P83916; AlphaScreen HP1-beta / biotin-H3K9me3 peptide binding; Potency, µM (doses to about 114 µM), without a hit: at the top dose activity change, negative = inhibition, actives largely listed as inhibitors; actives 0.56% (n = 390,000); AID 540317, 2011; also: potency is read from the fitted curve at half-maximal effect; nearly all actives have a fitted effect of over 70% in size
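HP1-beta protein (50 nM final) preincubated 30 min at room temperature with biotinylated H3(1-18)K9me3 peptide (50 nM) in PBS pH 7.4, 0.01% Tween-20, then compound added for 30 min. AlphaScreen streptavidin donor/nickel chelate acceptor beads (10 ug/mL final), 30 min dark, luminescence read.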
JMJD2E inh – qHTS Assay for Inhibitors of Human Jumonji Domain Containing 2E (JMJD2E) | actives 1.6% (n = 230,000) | JMJD2E catalytic domain, FDH-coupled NADH fluorescence (FDH is formaldehyde dehydrogenase) | Potency, µM (top dose mostly 57.1 µM), for the others: at the top dose activity change, negative = inhibition, actives largely listed as inhibitors | Lysine-specific demethylase 4E (Homo sapiens), B2RXH2; active = well fitted inhibition curve with a large enough effect, not every such curve was filed as active; inconclusive = small, poorly fitted or top-dose-only effect, or another doubt; inactive = no such curve, though single readings can be large or run the other way;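 also: potency is read from the fitted curve at half-maximal effect; 0% = wells with enzyme and -100% = buffer wells without enzyme; nearly all actives have a fitted effect of over 50% in size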
JMJD2A Tudor – qHTS Assay for Inhibitors of JMJD2A-Tudor Domain | actives 4.4% (n = 390,000) | AID 504339, 2011 | Potency, µM (top dose mostly 114 µM), for the others: at the top dose activity change, negative = inhibition, most hits filed as inhibitors | Lysine-specific demethylase 4A (Homo sapiens), O75164 | AlphaScreen JMJD2A-Tudor / H3K4me3 peptide binding; also: potency is read from the fitted curve at half-maximal effect; % is scaled to controls: 0 for no effect and ±100 for the full control effect; nearly all actives have a fitted effect of over 50% in size
BAZ2B block – qHTS Assay for Inhibitors of BAZ2B | Bromodomain adjacent to zinc finger domain protein 2B (Homo sapiens), Q9UIF8 | AlphaScreen BAZ2B-H3K14Ac peptide displacement | Potency, µM (highest dose often 114 µM), inactives show at the highest dose activity change, negative = inhibition, most hits filed as inhibitors | actives 4.4% (n = 360,000); also: potency is read from the fitted curve at half-maximal effect; % is scaled to controls: 0 for no effect and ±100 for the full control effect; nearly all actives have a fitted effect of over 60% in size
Target sequence (Q9UIF8 whole entry, looked up, the tested form may be a part): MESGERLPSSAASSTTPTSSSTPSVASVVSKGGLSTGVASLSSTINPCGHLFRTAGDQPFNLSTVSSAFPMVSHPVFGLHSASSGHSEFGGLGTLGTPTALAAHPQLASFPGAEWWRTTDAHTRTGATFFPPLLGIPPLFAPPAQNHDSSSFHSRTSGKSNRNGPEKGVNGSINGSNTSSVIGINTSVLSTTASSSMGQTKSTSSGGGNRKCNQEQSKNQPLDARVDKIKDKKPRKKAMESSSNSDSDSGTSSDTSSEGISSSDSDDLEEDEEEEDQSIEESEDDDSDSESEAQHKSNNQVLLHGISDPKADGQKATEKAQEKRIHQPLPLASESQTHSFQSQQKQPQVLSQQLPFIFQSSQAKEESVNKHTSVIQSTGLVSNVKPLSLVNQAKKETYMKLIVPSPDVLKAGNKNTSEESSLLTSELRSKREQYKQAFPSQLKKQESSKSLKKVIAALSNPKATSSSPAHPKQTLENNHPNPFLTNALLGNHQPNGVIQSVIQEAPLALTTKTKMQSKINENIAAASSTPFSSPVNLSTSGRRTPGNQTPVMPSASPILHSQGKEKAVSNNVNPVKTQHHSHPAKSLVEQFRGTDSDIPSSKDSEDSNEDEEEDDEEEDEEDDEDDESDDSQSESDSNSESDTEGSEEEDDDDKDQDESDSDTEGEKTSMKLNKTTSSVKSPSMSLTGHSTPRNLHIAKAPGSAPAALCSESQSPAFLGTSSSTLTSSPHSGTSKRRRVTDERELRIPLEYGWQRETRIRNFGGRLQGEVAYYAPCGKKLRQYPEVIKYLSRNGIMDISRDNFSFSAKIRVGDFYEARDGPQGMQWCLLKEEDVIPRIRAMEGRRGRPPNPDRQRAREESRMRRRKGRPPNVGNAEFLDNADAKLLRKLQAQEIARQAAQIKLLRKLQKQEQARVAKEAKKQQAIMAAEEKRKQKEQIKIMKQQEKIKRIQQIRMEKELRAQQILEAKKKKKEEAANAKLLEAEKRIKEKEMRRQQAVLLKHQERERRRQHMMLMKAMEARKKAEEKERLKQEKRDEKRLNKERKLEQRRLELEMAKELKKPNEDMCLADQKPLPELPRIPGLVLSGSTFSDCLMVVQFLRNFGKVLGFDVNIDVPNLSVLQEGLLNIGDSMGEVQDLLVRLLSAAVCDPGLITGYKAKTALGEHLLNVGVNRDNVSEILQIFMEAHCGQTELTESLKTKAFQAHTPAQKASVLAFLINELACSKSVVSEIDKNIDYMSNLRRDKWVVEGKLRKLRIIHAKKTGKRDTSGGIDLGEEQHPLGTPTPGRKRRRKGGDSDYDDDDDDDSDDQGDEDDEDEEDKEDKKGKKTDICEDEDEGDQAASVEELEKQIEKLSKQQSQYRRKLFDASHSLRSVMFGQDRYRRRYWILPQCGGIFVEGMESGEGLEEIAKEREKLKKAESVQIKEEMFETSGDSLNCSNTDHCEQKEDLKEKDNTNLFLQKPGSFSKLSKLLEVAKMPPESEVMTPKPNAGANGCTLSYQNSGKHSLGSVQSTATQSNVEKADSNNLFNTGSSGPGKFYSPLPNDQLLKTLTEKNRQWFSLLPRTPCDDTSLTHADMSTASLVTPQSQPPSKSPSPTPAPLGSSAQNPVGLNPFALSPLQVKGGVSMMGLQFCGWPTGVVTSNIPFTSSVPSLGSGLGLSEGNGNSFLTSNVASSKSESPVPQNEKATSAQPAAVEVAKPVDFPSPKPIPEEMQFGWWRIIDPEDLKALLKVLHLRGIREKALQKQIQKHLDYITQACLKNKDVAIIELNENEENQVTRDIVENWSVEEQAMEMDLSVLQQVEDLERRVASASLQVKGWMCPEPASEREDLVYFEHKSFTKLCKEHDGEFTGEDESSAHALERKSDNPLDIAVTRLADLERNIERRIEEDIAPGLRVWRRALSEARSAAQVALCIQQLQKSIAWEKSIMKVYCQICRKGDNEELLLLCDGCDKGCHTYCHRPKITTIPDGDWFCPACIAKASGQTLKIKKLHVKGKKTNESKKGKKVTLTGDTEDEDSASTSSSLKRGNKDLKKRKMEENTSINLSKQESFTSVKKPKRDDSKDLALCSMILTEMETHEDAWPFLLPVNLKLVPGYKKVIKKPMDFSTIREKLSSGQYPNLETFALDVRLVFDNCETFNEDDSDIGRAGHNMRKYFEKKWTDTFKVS
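AlphaScreen displacement: compounds (up to 110uM) incubated 30 min at room temperature with a preformed 50 nM BAZ2B/50 nM biotinylated H3K14Ac peptide complex in PBS pH 7.4 with Tween-20. Donor and acceptor beads at 10 ug/mL final added, 20 min light-protected before reading.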
PI5P4Ka inh – qHTS for Inhibitors of phosphatidylinositol 5-phosphate 4-kinase (PI5P4K); Phosphatidylinositol 5-phosphate 4-kinase type-2 alpha (Homo sapiens), P48426; PI5P4Kalpha enzyme, ADP-Glo luminescence, 60 min; stronger effect = lower value; max response, %; actives 1.2% (n = 330,000); AID 652105, 2013; active = max response of -50% or lower; inconclusive = between -30% and -50%; inactive = -30% or higher; also: value at the top dose of about 77 µM; % is scaled to controls: 0 for no effect and ±100 for the full control effect
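Quantitative HTS of the MLSMR library against PI5P4Kalpha with substrate. ATP added last at 5 microM final; room temperature, 60 minutes. Remaining ATP depleted, ADP converted and read as luminescence.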
An asterisk follows results filed as active; ? = inconclusive; nt = no result given; [ ] = dose if it differs, or a comment. Unless noted, calls follow the shape of the dose curve; as a rule, active = well fitted inhibition curve with a large enough effect; inconclusive = small, poorly fitted or top-dose-only effect; inactive = no such curve, though single readings can be large or run the other way.

SMILES	L3MBTL1 inh	HP1b chromo inh	JMJD2E inh	JMJD2A Tudor	BAZ2B block	PI5P4Ka inh
CC(=O)OCON[N+]([O-])=NC1CCCCC1	nt	?	nt	20µM*	nt	nt
Cn1ccnc1SCC(=O)N1CCc2ccccc21	nt	37%	nt	-11%	-6%	-1
Cc1cccc(Nc2n[nH]c(=S)s2)c1C	1%	?	13µM*	5.6µM*	45µM*	nt
Cc1ccccc1NCc1ccc([N+](=O)[O-])s1	-10%	?	nt	?	50µM*	-5
C=CCn1c(C(CC(C)C)CC(C)O)n[nH]c1=S (configuration not stated)	-1%	-23%	3%	8.9µM*	-1%	-7
c1ccc2sc(N3CCCN(Cc4nc(-c5cnccn5)no4)CC3)nc2c1	-2%	51%	-16%	-3%	1%	2
CCOC(=O)N1CCN(C(=O)CN(c2cc(C)ccc2OC)S(=O)(=O)c2ccc(C)cc2)CC1	nt	38%	nt	-5%	-3%	nt
COC(=O)c1ccc(NC(=O)CSc2ccccc2)cc1	2%	?	1%	32µM*	12%	-12
OC(COC(c1ccccc1)c1ccccc1)CN1CCOCC1 (configuration not stated)	21%	18%	-6%	?	3%	-5
C[C@H]1CCC/C=C/[C@@H]2C[C@H](O)C[C@H]2[C@H](O)[C@H](S(=O)c2ccc(O)cc2)CC(=O)O1 (some centres not stated)	nt	?	nt	40µM*	nt	-20
CCn1c(/C=C2\C(=O)N(C)c3ccccc32)nc2ccccc2c1=O	-3%	-12%	-4%	?	56µM*	1
CCN1CCN(c2cc(C)c3cc(NC(=O)c4ccncc4)ccc3n2)CC1	-6%	-6%	-6%	-32%	4%	3
COc1ccc(/C=N/Nc2ncc(Br)cn2)c(OC)c1	20%	24%	-9%	50µM*	19%	?
CC1=CC(C)(C)Nc2ccc(OC(=O)CCN3C(=O)c4ccccc4C3=O)cc21	-8%	?	0%	-19%	35µM*	-4
COc1cccc(CNC(=O)CCCn2nc(C)c3sc4ccccc4c3c2=O)c1	nt	55%	nt	-5%	1%	nt
CCCCC(=O)NC1(C(F)(F)F)NC(=O)N(C)C1=O (configuration not stated)	nt	40%	6%	-3%[11.4 µM]	-16%	1
C1=CCC(CN2CCN(C3CCCCCC3)CC2)CC1 (configuration not stated)	nt	?	?	1µM*	45µM*	1
COc1ccc(CC(=O)N2CCN(C(=O)c3ccco3)CC2)cc1	nt	12%	-6%	-7%	-1%	nt
N#C/C(=C/c1ccc(N2CCCCC2)o1)c1cccc(F)c1	nt	?	?	45µM*	40µM*	nt
Cc1ccc(/C=N/n2c(C)nnc2C)s1	9%	?	1%	-21%[57.1 µM]	-4%	-7
COc1ccc(CCNC(=O)CNCC2CCCCC2)cc1OC	nt	?	nt	25µM*	56µM*	3
O=C(NCCc1c[nH]c2ccccc12)c1ccccc1	-3%	20%	nt	-20%	-19%	-11
Brc1ccc2[nH]c3c(N4CCc5ccccc5C4)ncnc3c2c1	nt	58%	3.5µM*	-10%	?	-23
O=C(NC(=S)Nc1cccc(Cl)c1N1CCCCC1)c1ccco1	-13%	-13%	3%	-32%	?	nt
